# Only some compounds are listed: those with a hit (about 5.2% of all), similar ones and a draw of the others.
# APOBEC3A inh: human APOBEC3A DNA deaminase inhibition. recombinant A3A, FAM/TAMRA ssDNA deamination fluorescence. 0.41% of 330,000 active. inhibition, % at 20 µM. P31941. AID 493011;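 active means at least 40% inhibition at 20 µM here, with at most 30% in a related deaminase screen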;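 further: plate controls were A3A with DMSO for no effect and wells lacking A3A enzyme for full effect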
# ALR H2O2 inh: inhibitors of human sulfhydryl oxidase ALR; AID 485317; 3.8% of 290,000 active; inhibition, % (concentration not given with the values); P55789; purified ALR, DTT oxidation, H2O2 HRP-luminol luminescence;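 active means mean replicate inhibition above about 79%, with every replicate also reaching it, limit read from the data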
# NRP1-CendR mod: NRP-1/CendR interaction modulation. FAM-RPARPAR peptide binding to NRP-1, fluorescence polarization. inhibition, % at 25 µM. 0.85% of 360,000 active;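 active means inhibition or corrected inhibition above about 18%, plus a signal ratio from 0.5 to 1.5, limit read from the data, passing the limit was not always enough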
# Target sequence (O14786 whole entry, looked up): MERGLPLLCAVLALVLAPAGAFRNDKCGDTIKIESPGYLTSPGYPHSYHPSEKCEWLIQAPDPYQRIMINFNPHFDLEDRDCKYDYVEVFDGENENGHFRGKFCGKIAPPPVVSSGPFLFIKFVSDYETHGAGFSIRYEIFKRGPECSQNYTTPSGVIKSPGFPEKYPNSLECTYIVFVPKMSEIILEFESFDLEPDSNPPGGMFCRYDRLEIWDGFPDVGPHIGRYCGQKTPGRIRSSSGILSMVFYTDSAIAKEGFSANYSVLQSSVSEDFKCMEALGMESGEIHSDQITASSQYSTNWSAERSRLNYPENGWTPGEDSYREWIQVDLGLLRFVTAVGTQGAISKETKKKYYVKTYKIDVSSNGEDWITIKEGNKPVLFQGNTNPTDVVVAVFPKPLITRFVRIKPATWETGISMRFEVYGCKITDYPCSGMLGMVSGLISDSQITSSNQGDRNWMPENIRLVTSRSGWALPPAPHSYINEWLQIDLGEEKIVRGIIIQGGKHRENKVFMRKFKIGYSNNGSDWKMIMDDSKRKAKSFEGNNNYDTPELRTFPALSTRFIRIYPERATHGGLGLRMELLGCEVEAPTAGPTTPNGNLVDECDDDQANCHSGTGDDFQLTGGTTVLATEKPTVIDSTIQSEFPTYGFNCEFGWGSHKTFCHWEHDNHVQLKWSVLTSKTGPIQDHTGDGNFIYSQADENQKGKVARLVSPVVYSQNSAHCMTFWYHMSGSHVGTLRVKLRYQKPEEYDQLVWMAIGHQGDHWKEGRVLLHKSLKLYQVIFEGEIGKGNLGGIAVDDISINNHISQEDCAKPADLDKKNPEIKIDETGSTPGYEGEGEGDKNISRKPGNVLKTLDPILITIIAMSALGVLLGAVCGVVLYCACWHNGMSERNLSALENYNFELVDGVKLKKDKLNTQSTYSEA
# CR mimetic SO: yeast age-related superoxide inhibition as caloric restriction mimetic. 0.18% of 330,000 active. S. cerevisiae aged cells, superoxide DHE fluorescence; active compounds read low. superoxide response (% of plate mean), % at 10 µM;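 active means superoxide response under a set limit, about three screen SD below normal, cut at about 65% in these data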;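 further: yeast aged for seven days with compound at 30 °C before DHE staining; 100% = average MFI of all compound-treated wells on the plate with controls excluded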
# PfM18AAP inh: PfM18AAP enzyme inhibition. 1.2% of 290,000 active. AID 1822. recombinant PfM18AAP, H-Glu-NHMec fluorogenic cleavage. inhibition, % at 7.35 µM;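 active means inhibition above the campaign mean inhibition over all tested compounds plus 3 SD, cut at about 28% in these data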;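 further: 0% = plate median of test compound wells and 100% = 2 mM ZnCl2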
# APOBEC3G inh: APOBEC3G (human) deaminase inhibition. recombinant A3G, ssDNA deamination FAM/TAMRA fluorescence. inhibition, % at 20 µM. 0.28% of 330,000 active. Q9HC16;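 active means inhibition of at least 40% at 20 µM, with no more than 30% in the related APOBEC3A deaminase screen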;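 further: plate controls were DMSO wells with A3G for no effect and wells lacking A3G enzyme for full effect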
# An asterisk follows results filed as active; x = no result shown.
SMILES,APOBEC3A inh,ALR H2O2 inh,NRP1-CendR mod,CR mimetic SO,PfM18AAP inh,APOBEC3G inh
CC(C)c1ccc(/C=C/C(=O)NC(=S)NN2CCOCC2)cc1,-3.5,80.4*,8.2,66.9,0.8,-9.1
Cc1ccccc1NC(=O)CSCCO,-2.2,-3.1,-8.8,115.5,-0.6,-7.2
CSc1nnc(N2C(=O)C(O)=C(C(=O)c3ccco3)C2c2cccc(Cl)c2)s1 (stereo not drawn),x,87.1*,-36.9,109.2,8.6,x
CCOC(=O)N1CCN(CC(O)COC(CC)c2ccccc2)CC1 (stereo not drawn),-4.1,-30.0,-5.4,136.5,-4.4,5.2
O=c1c2ccccc2nc(N/N=C/c2c(O)ccc3ccccc23)n1O,0.6,-9.3,-15.3,116.6,30.4*,-7.6
CN(C)c1ccc(/C=N/NC(=O)c2ccccn2)cc1,0.0,87.5*,20.1,94.6,5.2,-6.2
CC1CCCC/C1=N\NC(=S)Nc1cccnc1 (stereo not drawn),0.2,97.7*,8.2,100.6,18.4,-1.8
CCOC(=O)Cc1csc(NC(=O)CSc2nccn2C)n1,1.4,99.1*,1.8,97.1,-13.6,-8.6
Cc1ccc2cc(CCNC(=O)c3cccc([N+](=O)[O-])c3)c(=O)[nH]c2c1C,0.4,-4.1,-10.4,102.4,1.9,-2.6
O=C1CCC[C@H]2c3[nH]c4ccccc4c3CCN12,-4.7,41.4,8.4,88.3,x,-6.3
COC(=O)c1ccc(CSCC(=O)Nc2ccccc2)cc1,-2.8,92.0*,4.2,103.2,-3.2,-13.7
CCOc1ccc(-c2nc(CSCC(=O)N3CCN(C(=O)c4ccco4)CC3)c(C)o2)cc1,-1.9,99.1*,-5.2,92.9,-11.6,-5.2
O=C1NN(c2ccccc2)C(=O)/C1=C\c1cccc(OC(=O)c2cccs2)c1,7.2,89.1*,-47.9,88.4,1.0,3.8
COc1ccc(Cn2ccnc2SCC(=O)Nc2cccc(NC(C)=O)c2)cc1,5.9,98.2*,-2.1,103.6,0.6,2.6
COc1ccccc1S(=O)(=O)Cc1ccc(C(=O)N2CCN(c3ccc(C)cc3)C(C)C2)o1 (stereo not drawn),-2.7,72.8,6.5,114.8,-5.8,-2.8
CNC(=O)C1Cc2c(-c3cccc(F)c3)ccnc2O1 (stereo not drawn),x,x,-8.2,x,x,x
Cc1cnc(C(=O)OCC(=O)Nc2oc(-c3ccccc3)c(-c3ccccc3)c2C#N)cn1,-1.7,97.4*,-42.7,112.2,7.8,-4.7
Cc1ccc(Nc2c(-c3ccccn3)nc3cc(C)ccn23)cc1,1.4,98.5*,7.2,84.5,8.2,-6.6
O=C(O)CCC(=O)Nc1cccc2cccnc12,2.8,-26.6,7.0,107.0,-0.5,-5.2
CCOC(=O)CSc1nnc(C)c(=O)[nH]1,-4.1,0.8,18.9,105.2,4.1,-6.8
COCCNC(=O)CS(=O)Cc1nc(-c2ccc(Cl)cc2)oc1C (stereo not drawn),-4.6,x,-7.1,75.1,-1.1,-6.2
CC(OC(=O)/C=C/c1ccc2ccccc2n1)C(=O)N(C)c1ccccc1 (stereo not drawn),0.0,1.3,-4.6,162.6,x,-2.5
Cc1cc(C(=O)NCCCn2ccnc2)cs1,-0.9,2.2,-9.3,124.8,9.1,-1.6
CC(O)c1cc2c(cc1NC(=O)c1cnn3c1NC(c1ccco1)CC3C(F)(F)F)OCO2 (stereo not drawn),-0.9,-4.6,-1.7,90.4,29.2*,-5.3
CCN1CCN(C(=O)Nc2ccc(Cc3ccc(NC(=O)N4CCN(CC)CC4)cc3)cc2)CC1,-4.6,98.7*,-12.8,116.0,0.6,-2.0
SMILES,APOBEC3A inh,ALR H2O2 inh,NRP1-CendR mod,CR mimetic SO,PfM18AAP inh,APOBEC3G inh
O=C(NCc1ccccc1)c1nc[nH]c1C(=O)N1CCN(c2ccccc2)CC1,-5.0,97.7*,30.1*,99.5,x,-11.3
CCn1c(C)nc2cc(OC)ccc21,-3.3,-11.1,20.9*,109.6,-1.2,-3.9
NC(=O)c1cc(N)ccc1N1CCCCC1,-4.4,99.1*,3.5,97.3,7.5,-5.4
O=C(NC1CCCC1)C(c1ccc(Cl)cc1)N1CCc2ccccc21 (stereo not drawn),-1.5,12.0,2.6,92.6,0.7,-7.5
COc1cc(/C=N/NC(=S)NCCN2CCOCC2)cc(OC)c1O,5.3,99.1*,6.7,109.5,13.0,-4.6
O=C(Nc1ccc(OC(F)F)c(Cl)c1)[C@@H]1CCCN1C(=O)c1cccs1,0.3,-3.2,1.4,84.2,-10.7,-5.5
CCOC(=O)Cc1csc(NC(=O)CSC2=NCCS2)n1,0.3,98.5*,13.8,95.2,1.2,1.5
Nc1nc(CCl)nc(Nc2ccccc2)n1,2.0,87.3*,-5.8,94.1,3.3,-7.8
Cc1nc(SCc2ccc(Cl)c(Cl)c2)ncc1C(=O)O,-3.4,97.2*,6.9,98.7,-5.9,-4.5
Cc1nc2ccccc2c(=O)n1NC(=O)COc1ccccc1,-5.7,-5.4,1.0,100.6,-6.2,-5.0
O=C(CCn1cncn1)N1CCCC(N2CCN(c3cccc(C(F)(F)F)c3)CC2)C1 (stereo not drawn),0.7,-1.1,22.5,98.4,-5.8,-3.5
CCN(CC)CCn1c2c(c(SCC(=O)Nc3ccc(F)c(F)c3)nc1=O)CCC2,-1.6,91.7*,1.2,95.9,x,-5.3
Cc1cc(C)c2nc(N3C(=O)C(O)=C(C(=O)c4ccco4)C3c3ccco3)sc2c1 (stereo not drawn),14.7,98.5*,-90.4,118.7,26.4,11.2
Cc1ccc2nc(-c3cccc(N)c3)[nH]c2c1,0.5,98.6*,4.7,101.3,-0.1,-2.4
CN1CCCc2cc3c(C(F)(F)F)cc(=O)oc3nc21,-1.4,-6.8,38.4*,95.2,-2.1,-1.6
O=C(Nc1ccc2c(c1)OCO2)c1cccc(Cl)c1,1.1,0.4,3.8,93.0,2.6,-2.2
Cc1ccc(C(=O)NNC(=O)c2ccccc2)cc1S(=O)(=O)N1CCCCC1,-1.7,-8.7,1.4,78.2,x,-5.1
COc1cc(C(=O)n2nc(C)cc2C)ccc1O,-1.6,94.8*,33.0*,116.9,13.7,-3.1
CCC1C(=O)N=C(SCC(=O)Nc2nc3ccccc3s2)NC1=O (stereo not drawn),11.9,98.7*,6.4,88.7,-2.0,2.8
CCOC(=O)c1cnn(-c2ccc(C(F)(F)F)cn2)c1N,6.1,-13.6,3.3,91.3,-13.4,-0.3
Cc1nc(-c2ccccc2)sc1C(=O)CSc1ccccc1,1.1,1.9,28.4*,104.5,-1.2,-1.0
CC(SC1=Nc2ccccc2C2CC=NN12)C(=O)NC1(C#N)CCCCC1 (stereo not drawn),2.9,-10.4,8.4,90.1,x,6.6
O=C(Nc1ccccc1Oc1ccccc1)[C@@H]1O[C@H](CO)[C@H](O)[C@H](O)[C@H]1O,x,x,-6.0,x,x,x
Cc1ccc(-c2nc(CS(=O)(=O)CC(=O)NCCN3CCCC3)c(C)o2)cc1,-0.6,-2.0,2.7,101.0,-4.2,-4.4
Clc1nc2c(ccc3ccccc32)[nH]1,0.0,x,-14.2,76.9,-0.3,-6.2
O=C(OCc1ccccc1)c1cnc(Cl)c(Cl)c1,-0.7,x,18.7,93.2,-2.0,-7.2

# Assay outcomes from PubChem BioAssay.
